In PubChem BioAssay AID463173 (ICCB-Longwood Screening Facility, Harvard Medical School, 2010):
The campaign covered roughly 52,000 compounds. About 1,700 (3.3%) were called active. The sample as a whole holds a higher share of actives than the screen did. Values without a mark were called inactive. No stated cut-off is given here; in the data, active means survival mostly below about 52% (no sharp cut-off); inactive means mostly above about 56%.

Each molecule was assayed on Wild type (assay: S. aureus survival, RN4220 and DeltatarO strains – OD600, teichoic acid synthesis inhibitors, primary screen (AID 463173)). Details: S. aureus RN4220 wild type/DeltatarO growth, OD600, 18 h, hits give low values, screened at 18.75 µg/mL (by protocol).
For `COc1ccc(OC)c(NC(=O)CSC2=Nc3ccccc3C3=NC(CCC(=O)NCCc4ccccc4)C(=O)N23)c1` (configuration not stated), the survival was 73%.
With `COc1ccc(C(C)NC(=O)CN(c2cc(OC)ccc2OC)S(=O)(=O)c2ccccc2)cc1` (configuration not stated) the survival was 76%.
`O=C(c1cnc2cc(-c3ccccc3)nn2c1)c1cc([N+](=O)[O-])ccc1O` was tested, and the survival was 19% (active).
`Cc1ccc(NC(=O)Cn2cc3c(n2)CCCC3)c(Cl)c1` showed a survival of 93%.
`COC(=O)c1ccc(Cl)cc1NC(=O)N(Cc1ccc(OC)cc1)C1CCN(C(C)=O)CC1` was tested, and the survival was -6% (active).
In the case of `CC1(C)N=C(SCc2ccc(Cl)cc2)c2ccccc2N1`, the survival is reported as 143%.
For `Cc1ccc(CCNc2nc3ccccc3c3nc(-c4ccccc4)nn23)cc1`, the survival was 73%.
With `Cn1nnc2c(NCc3ccccc3)ncnc21` the survival was 0% (active).
Molecule `OC(c1ccccc1)c1nc2ccccc2n1Cc1c(F)cccc1Cl` (configuration not stated) has a survival of 82%.
With `Cc1nc2c(C(=O)NCCc3ccccc3)c[nH]n2c(=O)c1Cc1ccc(F)cc1Cl` the survival was -15% (active).
`CC(=O)Nc1ccc(NC(=O)C(Cc2ccccc2)N2Cc3ccccc3C2=O)cc1` (configuration not stated) was tested, and the survival was 72%.
In the case of `CCOC(=O)c1c(NC(=O)COc2ccc(C(C)(C)C)cc2)sc2c1CCCC2`, the survival is reported as 69%.
In the case of `CCOc1cccc2sc(=NC(=O)c3ccc(S(=O)(=O)N4CCOCC4)cc3)n(C)c12`, the survival is reported as 83%.
`Cc1ccc(NC(=O)C(Cc2ccccc2)n2cccc2)c(C)c1` (configuration not stated) was tested, and the survival was 81%.
For `Cc1ccc(NC(=O)N2CC3CCCN3c3ccccc32)c(C)c1` (configuration not stated), the survival was 117%.
`CCn1cc(S(=O)(=O)c2ccccc2)c(=O)c2cc(F)c(F)cc21` was tested, and the survival was 82%.
`O=C(COc1ccc(Cl)cc1)NCCc1csc(-c2ccc(F)cc2)n1` gave a survival of 73%.
In the case of `O=C(COCc1cc(-c2cccs2)on1)Nc1cccc(O)c1`, the survival is reported as -3% (active).
`Cc1cc(C)n(-c2nc3ccccc3nc2Nc2cc(Cl)ccc2C)n1` gave a survival of 131%.
Work on `COC(=O)c1cc2oc3ccccc3c2n1CC(=O)Nc1ccc(C)cc1C` yielded a survival of 86%.
`CCCN1C(=O)C(O)(CC(=O)c2ccc(C(C)C)cc2)c2ccccc21` (configuration not stated) gave a survival of 129%.
With `O=C(Cc1cccs1)NC1CC(=O)N(c2ccccc2)C1` (configuration not stated) the survival was 78%.
`CCOC(=O)/C(C#N)=N\Nc1ccccc1OC` gave a survival of 105%.
For `COc1ccc(Oc2nc3c(c(=O)n(C)c(=O)n3C)n2Cc2ccccc2Cl)cc1`, the survival was 75%.
`CC(=O)N1CCc2cc(S(=O)(=O)NC(Cc3ccccc3)C(=O)Nc3ccc(C)cc3C)ccc21` (configuration not stated) gave a survival of 74%.
Work on `Cn1c(=O)c2c(-c3ccccc3)n3c(c2n(C)c1=O)C(c1ccco1)Nc1ccccc1-3` (configuration not stated) yielded a survival of 85%.
Work on `CC(=O)OC(COc1ccccc1)Cn1cnc2cc(C)c(C)cc21` (configuration not stated) yielded a survival of 125%.
For `CCCCOC(=O)c1c(C)oc2ccc(NS(=O)(=O)c3ccc(F)cc3C)cc12`, the survival was 1% (active).
For `CC(=O)c1cccc(Nc2c3c(nc4nc(-c5cccs5)nn24)CCCC3)c1`, the survival was 76%.
With `CCOC(=O)c1cc(S(=O)(=O)N2CCN(c3cccc(C)c3C)CC2)[nH]n1` the survival was 72%.
`CCN(C(=O)Cn1nc(Cc2ccncc2)c2ccccc2c1=O)c1ccc(OC)cc1` gave a survival of 74%.
In the case of `CN(Cc1ccccc1)S(=O)(=O)c1ccc(F)c(C(=O)Nc2ccccc2C(F)(F)F)c1`, the survival is reported as -6% (active).
Work on `COc1ccc(NC(=O)CSC2=Nc3ccccc3C3=NC(CCC(=O)NCc4ccco4)C(=O)N23)cc1` (configuration not stated) yielded a survival of 60%.
`O=C(c1ccc2c(c1)N(Cc1ccccc1F)C(=O)c1ccccc1S2=O)N1CCCCC1` (configuration not stated) showed a survival of 89%.
Molecule `Cc1cc(N2CCC(C(=O)N(CC(C)C)CC(C)C)CC2)n2nc(C)c(-c3ccc(Cl)cc3)c2n1` has a survival of 91%.
`COc1ccc(-c2nc(CCNC(=O)c3cccs3)cs2)cc1OC` gave a survival of 159%.
For `Cc1ccccc1NC(=O)c1c(NC(=O)c2ccncc2)sc2c1CCC(C(C)(C)C)C2` (configuration not stated), the survival was 91%.
Molecule `Cc1ccc(N2CCN(S(=O)(=O)c3ccc(-n4cnnn4)cc3)CC2)c(C)c1` has a survival of 97%.
In the case of `Cc1nc2nc(NC(=O)CC(C)C)[nH]n2c(=O)c1Cc1ccccc1`, the survival is reported as 110%.
With `Cc1c2cnn(-c3ccccc3)c(=O)c2c(C)n1C(C)C(=O)NCc1cccc(Br)c1` (configuration not stated) the survival was 71%.
For `CCn1cc(C(=O)N2CCN(c3cc(C)ccc3C)CC2)c(=O)c2cc(S(=O)(=O)N3CCOCC3)ccc21`, the survival was 81%.
`CCOc1cccc2c1N[C@@H](c1ccc(C(=O)O)cc1)[C@H]1CC=C[C@@H]21` was tested, and the survival was 78%.
`CCCNC(=O)c1cnc2c(-c3ccc(OCC)c(OCC)c3)c(C)nn2c1-c1ccccc1` gave a survival of 76%.
Work on `COc1ccccc1NC(=O)CSc1ncc2c(n1)-c1cc(Cl)ccc1N(C)S2(=O)=O` yielded a survival of 73%.
With `CCOC(=O)c1[nH]c2c(c1Cc1ccccc1OC)C(=O)CC(c1ccccc1)C2` (configuration not stated) the survival was 126%.
For `N#CSc1cnc(NC2CCCCC2)s1`, the survival was 2% (active).
In the case of `CC(=O)c1ccc(NC(=O)c2cccc(NC(=O)N3CCSc4ncccc43)c2)cc1`, the survival is reported as 55%.
`Cn1c(-c2ccccc2)cnc1NCc1ccccc1O` was tested, and the survival was 60%.
Molecule `COc1ccc(CNC(=O)C(Cc2ccccc2)NS(=O)(=O)c2ccc3c(c2)CCN3C(C)=O)cc1` (configuration not stated) has a survival of 127%.
With `COc1ccc(-c2cc(C(F)(F)F)nc(SCC(=O)NCc3ccc(OC)c(OC)c3)n2)cc1` the survival was 97%.
With `O=C1CC(c2ccccc2)Cc2[nH]c(=O)c(C(=O)Nc3cccc(F)c3)cc21` (configuration not stated) the survival was 85%.
With `CCN(CC)C(=O)C1CCN(Cc2ccccc2F)CC1` the survival was 107%.
For `COc1ccc2nc(SCC(O)c3cccc(Br)c3)[nH]c2c1` (configuration not stated), the survival was 84%.
Work on `O=C(NCc1ccc(F)cc1)c1ccc2c(Cl)c3c(nc2c1)CCCC3` yielded a survival of 62%.
`Cc1ccc(Cl)cc1N1CCN(C(=O)CCCn2c(=O)[nH]c3ccc(Br)cc3c2=O)CC1` was tested, and the survival was 21%.
For `CC(C)(C)OC(=O)N1CCC(c2c(C(=O)NC3CCN(Cc4ccccc4)CC3)cnn2-c2cccc(F)c2)CC1`, the survival was 76%.
`Cc1cc2ccccc2n1-c1ccc(C(=O)N2CCC(C(=O)NCc3ccc(F)cc3)CC2)s1` was tested, and the survival was 1% (active).
With `Cc1c(Cl)cccc1NC(=O)CC(c1ccc(F)cc1)N1Cc2ccccc2C1=O` (configuration not stated) the survival was 10% (active).
In the case of `COC(=O)C(CCSC)NC(=O)Cn1ncc2c([nH]c3ccccc32)c1=O` (configuration not stated), the survival is reported as 47%.
For `Cc1cc(C)cc(OCCCn2c(CCNC(=O)C3CCCCC3)nc3ccccc32)c1`, the survival was 27% (active).
In the case of `CCN(CC)c1ccc(CN(C(=O)c2cc(=O)c3ccccc3o2)C2CCS(=O)(=O)C2)cc1` (configuration not stated), the survival is reported as 76%.
`CC1=C(c2ccc(C(C)C)cc2)S(=O)(=O)N=C1N1CCC(C(=O)NCc2ccco2)CC1` gave a survival of 63%.
With `Cc1cccc(NC(=O)c2c(NC(=O)C(F)(F)F)sc3c2CCCCC3)c1` the survival was -3% (active).
`COc1cccc(-c2cc(C(=O)N3CCN(c4ccc(F)cc4)CC3)no2)c1` was tested, and the survival was 78%.
For `Cc1cccc(C)c1Nc1c(-c2ccsc2)nc2cccc(C)n12`, the survival was 32%.
With `CC(C)Sc1ncc(Cl)c(C(=O)Nc2nc3ccc(S(C)(=O)=O)cc3s2)n1` the survival was 112%.
With `Cc1nc(N2CCCC2)c2c(C(=O)N3CCN(c4cc(Cl)ccc4C)CC3)c(C)oc2n1` the survival was 99%.
